In PubChem BioAssay:
Unmarked numbers belong to inactive results. No rule for the calls is given here.

target: Pantothenate synthetase (Mycobacterium tuberculosis (strain ATCC 25618 / H37Rv)) (UniProt P9WIL5); assay: Coupled enzyme confirmation of inhibitors against recombinant Mtb PanC (AID 375); details: coupled enzyme assay; at 10 µM, stronger effect = higher value;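 also: 0% = full reaction with vehicle and 100% = no enzyme background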
Sequence (P9WIL5 whole entry, looked up): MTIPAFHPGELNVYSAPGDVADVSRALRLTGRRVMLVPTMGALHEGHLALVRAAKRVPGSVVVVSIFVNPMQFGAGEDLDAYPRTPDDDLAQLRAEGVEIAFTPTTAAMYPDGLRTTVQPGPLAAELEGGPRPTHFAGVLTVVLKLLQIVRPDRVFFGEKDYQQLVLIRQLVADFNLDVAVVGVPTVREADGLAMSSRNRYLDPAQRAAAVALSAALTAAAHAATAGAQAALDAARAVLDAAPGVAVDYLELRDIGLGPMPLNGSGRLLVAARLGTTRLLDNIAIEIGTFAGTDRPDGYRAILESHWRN

`CC(C)(C)NC(=O)C(c1ccco1)N(C(=O)Cn1nnc(-c2ccc(F)cc2)n1)c1ccccc1` (stereo not drawn) and `O=C(Nc1ccon1)c1cc(-c2ccccc2)nc2ccccc12` are the same in inhibition: 0% for the first, 0% for the second.

Compared with `CCOc1ccc(C2CC(c3cccc(OC)c3)Nc3nc(N)nn32)cc1` (stereo not drawn), `COc1ccc(C(=O)Nc2ccc(S(=O)(=O)Nc3onc(C)c3C)cc2)cc1` is higher in inhibition: 0% for the first, 1% for the second.

Going from `Cn1ncc2c(Nc3ccccc3Br)ncnc21` to `Cc1nn(-c2nc3ccccc3s2)c(C)c1Oc1ccccc1O`, the inhibition rises from 0% to 2%.

`Cc1nc(N)[nH]c(=O)c1CCC(=O)OCC(C)C` and `Cc1ccc(CNC(=O)COC(=O)c2c(C)noc2C)cc1` are the same in inhibition: 0% for the first, 0% for the second.

`COc1cccc(NC(=O)N2CCN(C(=O)C(Cc3ccc(OC)c(OC)c3)NC(C)=O)CC2)c1` (stereo not drawn) and `COc1ccc(CCNC(=O)c2cc3sc(Cl)cc3n2C)cc1OC` are the same in inhibition: 0% for the first, 0% for the second.

`O=C(CN1CCN(Cc2ccc3c(c2)OCO3)CC1)Nc1ccc2c(c1)OCCO2` and `CCOC(=O)C1CCN(c2c(Nc3ccc4c(c3)OCCO4)c(=O)c2=O)CC1` are the same in inhibition: 0% for the first, 0% for the second.

Going from `O=C(Nc1ccc2c(c1)C(=O)N(C1CCCCC1)C2=O)C1CCCO1` (stereo not drawn) to `CCOC(=O)c1ccc(NC(=O)NC(C)C2CCCO2)cc1` (stereo not drawn), the inhibition falls from 6% to 0%.

First: CC1(C)Cc2ccccc2C(N)=C1C#N
Second: CC(=O)c1c(C)[nH]c(C(=O)OCc2nnc(-c3ccccc3)o2)c1C
The inhibition of the first is higher: 5% for the first, 0% for the second.

Going from `O=c1c2ccccc2c(/C=N/n2cnnc2)c(O)n1-c1ccccc1` to `O=C(CN1C(=O)CCSc2ccccc21)Nc1ccccc1`, the inhibition falls from 2% to 0%.

Compared with `Cc1cc(=O)oc2cc(OCC(=O)OCc3nnc(-c4ccccc4)o3)ccc12`, `O=C(COc1ccccc1)NCC(c1cccs1)N1CCOCC1` (stereo not drawn) is higher in inhibition: 1% for the first, 4% for the second.

`COC(=O)CN(c1ccc(C)c(Cl)c1)S(C)(=O)=O` and `Cc1ccc(C(c2sc3ncnn3c2O)N2CC(C)CC(C)C2)cc1` (stereo not drawn) are the same in inhibition: 0% for the first, 0% for the second.

For `O=c1[nH]c2c(s1)C(c1ccco1)C1C3CCC(C3)C1S2` (stereo not drawn), the inhibition was 0%.
